High-throughput results: PubChem, several laboratories
Shown are actives, neighbours in structure and some others; about 1.5% of the full set was active somewhere.
GLD-1 TGE inh: GLD-1-TGE RNA interaction inhibition (C. elegans); purified GLD-1 + fluorescein TGE RNA, fluorescence polarization; inhibition, % at 5.96 µM; 320,000 tested, 0.44% active; AID 2280;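 active means percent inhibition above a per-plate cutoff, the plate mean of test compounds plus 3 SD, cut at about 30% in these data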
EBV gp42 block: inhibitors of Epstein-Barr virus glycoprotein 42; 220,000 tested, 0.42% active; Fluorescence polarization binding assay, mP read-out; inhibition, % (tested at 21.74 µM); AID 1085; Q1HVG2; in the data active means inhibition above about 50%
MCL1 BIM primary: disrupts human MCL1 binding to BIM-BH3 peptide; Q07820; GST-MCL1 / FITC-Bim-BH3 fluorescence polarization; inhibition, % at 10.9 µM; 320,000 tested, 0.68% active;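 active means inhibition above the mean inhibition of all tested compounds plus 3 SD, set per campaign, cut at about 40% in these data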;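 further: higher means more loss of mP so more displacement of Bim peptide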
E coli Lon inh: inhibitors of E. coli Lon protease; P0A9M0; purified E. coli Lon protease, fluorescence polarization; inhibition, % at 7.94 µM; 360,000 tested, 0.42% active; AID 602123; in the data active means inhibition above about 13%, passing the limit was not always enough
Target sequence (P0A9M0 whole entry, looked up): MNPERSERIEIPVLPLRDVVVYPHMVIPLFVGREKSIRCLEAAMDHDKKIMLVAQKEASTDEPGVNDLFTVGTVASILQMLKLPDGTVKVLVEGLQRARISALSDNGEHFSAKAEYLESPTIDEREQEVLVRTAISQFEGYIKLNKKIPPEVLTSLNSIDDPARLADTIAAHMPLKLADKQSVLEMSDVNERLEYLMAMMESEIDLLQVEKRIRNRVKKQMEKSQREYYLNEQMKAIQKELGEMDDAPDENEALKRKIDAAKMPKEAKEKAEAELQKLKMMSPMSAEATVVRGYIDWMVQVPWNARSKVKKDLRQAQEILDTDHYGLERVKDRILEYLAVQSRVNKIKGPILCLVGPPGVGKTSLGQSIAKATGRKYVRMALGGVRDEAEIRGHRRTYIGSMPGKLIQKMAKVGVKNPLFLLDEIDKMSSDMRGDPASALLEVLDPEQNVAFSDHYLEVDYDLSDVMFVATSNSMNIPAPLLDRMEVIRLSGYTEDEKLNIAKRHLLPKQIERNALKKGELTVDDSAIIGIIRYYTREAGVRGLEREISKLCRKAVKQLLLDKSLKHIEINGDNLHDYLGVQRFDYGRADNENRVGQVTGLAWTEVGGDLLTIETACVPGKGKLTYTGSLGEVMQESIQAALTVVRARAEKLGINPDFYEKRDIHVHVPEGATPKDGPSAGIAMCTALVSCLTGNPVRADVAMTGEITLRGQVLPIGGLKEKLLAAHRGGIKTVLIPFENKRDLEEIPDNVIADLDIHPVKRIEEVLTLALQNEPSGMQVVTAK
Bcl-xL primary: blocks human Bcl-xL binding to Bim BH3 peptide. Q07817. GST-Bcl-xL / FITC-Bim BH3 peptide fluorescence polarization. inhibition, % at 10.9 µM. 320,000 tested, 0.7% active;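 active means inhibition above the mean of all tested compounds plus 3 SD, cutoff set per campaign, cut at about 30% in these data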;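 further: inhibitors lower millipolarization by displacing the labeled peptide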
MEX-5 binding: C. elegans MEX-5 TCR-2 RNA binding activity | MEX-5/FITC-TCR2 RNA binding, fluorescence polarization; hits give low values | activity score (negative = inhibition of binding), % at 10 µM | 300,000 tested, 0.38% active | AID 1832;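 active means inhibition past about -25% in most replicates, and total fluorescence under double the plate's negative control median, limit read from the data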
Bcl-xL conf: Bcl-xL (human) inhibition, MCL1 counter-screen confirmation; 1,700 tested, 54% active; shares compounds with MCL1 BIM primary; GST-Bcl-xL / FITC-Bim BH3 peptide FP binding; inhibition, % at 10.9 µM; AID 2166;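 active means inhibition above a cutoff equal to the mean inhibition of all tested compounds plus 3 SD, cut at about 30% in these data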
MCL1 inh confirm: confirmation of human MCL1 and BIM-BH3 interaction inhibitors; GST-MCL1 / FITC-Bim-BH3 fluorescence polarization; 1,700 tested, 61% active; inhibition, % at 10.9 µM; shares compounds with MCL1 BIM primary;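 active means inhibition above the average of all tested compounds plus 3 SD, cut at about 40% in these data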
GLD1 RNA confirm: confirmation of C. elegans GLD-1 TGE RNA binding inhibitors; GLD-1/FL-TGE RNA fluorescence polarization, biochemical; 550 tested, 10% active; inhibition, % at 5.96 µM; AID 2459; shares compounds with GLD-1 TGE inh;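 active means average inhibition across triplicates above the hit cutoff set in the primary screen, cut at about 32% in these data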
A number is an active result; 0 = inactive; - = no result shown; + = active, no number.

SMILES	GLD-1 TGE inh	EBV gp42 block	MCL1 BIM primary	E coli Lon inh	Bcl-xL primary	MEX-5 binding	Bcl-xL conf	MCL1 inh confirm	others
Cc1ccccc1CS(=O)(=O)CCC(=O)NCCN1CCN(c2cccc(Cl)c2)CC1	62	0	59	0	62	0	0	0	GLD1 RNA confirm=0
O=C(Nc1nnc([C@H]2C[C@H](O)[C@@H](CO)O2)s1)c1cccc(Oc2ccccc2)c1	-	-	-	0	-	-	-	-
CCCCc1cc(=O)oc2cc(OCC(=O)Nc3cccnc3)c(Cl)cc12	0	-	0	0	0	0	-	-
Cc1ccc2c(c1)c(N=Nc1cccc(C(=O)O)c1)c(O)n2C	0	0	0	0	0	0	-	-
CCOC(=O)N1CC=C2C(C#N)=C(N)C(C#N)(C#N)[C@H](c3cccs3)C2C1 (some centres not stated)	0	0	0	0	0	0	-	-
CCN(CC)c1ncnc2c1cnn2Cc1ccc(C)cc1	0	-	45	0	0	0	0	0
O=C(Nc1ccc(C(=O)N2CCCC2)cc1)C1CCCCC1	-	-	-	0	-	-	-	-
CC(=O)N=c1c(C#N)cc2c(=O)n3ccccc3nc2n1CCCOC(C)C	0	0	0	0	0	0	-	-
CC1CCCN(CCCNC(=O)c2nn(C)c3c2CS(=O)(=O)c2ccccc2-3)C1 (configuration not stated)	0	-	0	0	0	0	-	-
COC(CNC(=O)c1ccc2c(c1)nc(C)n2-c1cccc(C)c1)OC	0	-	0	0	0	0	-	-
CCCCCN(C(=O)CCC(=O)OCC(=O)Nc1cccc(CC)c1)c1c(N)n(CCCC)c(=O)[nH]c1=O	0	-	0	0	0	0	-	-
COc1cccc(OCCCn2cc(/C=C3/C(=N)N4C=C(C)SC4=NC3=O)c3ccccc32)c1	0	0	66	0	59	-29	0	0
O=C1CC(/C=C/c2ccccn2)=Nc2ccccc2N1	32	0	53	0	56	0	0	0	GLD1 RNA confirm=0
COc1ccc(-c2cc(=O)c3ccc(O)cc3o2)cc1OC	-	-	-	0	-	-	-	-
Cc1cccc(C)c1NCC(=O)N1CCN(Cc2ccccc2)CC1	0	-	0	0	0	0	-	-
Cc1csc(SCc2c(C(=O)O)oc3ccccc23)n1	62	0	125	0	107	0	0	0	GLD1 RNA confirm=0
CSc1nc2nc3c(cc2c(=O)n1-c1ccccc1C)COC(C)(C)C3	46	0	59	0	57	0	0	0	GLD1 RNA confirm=0
N#Cc1cccc(NC(=O)CSc2ccccc2)c1	0	0	0	0	0	0	-	-
CCC(CNc1cc(OC)cc2cccnc12)NC1CCCCC1 (configuration not stated)	33	0	+	0	+	0	50	62	GLD1 RNA confirm=0
COCCCNC(=O)c1c(N)n(-c2ccc3c(c2)OCO3)c2nc3ccccc3nc12	49	-	58	0	48	0	0	0	GLD1 RNA confirm=0
COc1ccc(C(=O)N[C@H](C(=O)Nc2cccc(S(=O)(=O)N3CCOCC3)c2)C(C)C)cc1	-	-	-	0	-	-	-	-
O=C(CCc1nc2ccccc2c(=O)[nH]1)N1CCN(c2ccccc2Cl)CC1	0	-	-	0	-	-	-	-
CC(OC(=O)/C(C#N)=C/c1ccc(N(C)C)cc1)C(=O)NCc1ccco1 (configuration not stated)	77	-	129	0	111	0	99	142	GLD1 RNA confirm=56
Cc1c(Cl)cccc1NS(=O)(=O)c1ccc2c(c1)C1C=CCC1C(c1ccc(C(=O)O)cc1)N2 (configuration not stated)	0	79	61	0	39	-	0	74
COc1c(CC=C(C)C)cc(C2CC(=O)c3c(O)cc(O)cc3O2)c(CC=C(C)C)c1O (configuration not stated)	0	-	0	-	0	0	-	-
SMILES	GLD-1 TGE inh	EBV gp42 block	MCL1 BIM primary	E coli Lon inh	Bcl-xL primary	MEX-5 binding	Bcl-xL conf	MCL1 inh confirm	others
O=C(C1CCC(CNS(=O)(=O)c2cccs2)CC1)N1CCN(c2ccc(Cl)cc2)CC1 (configuration not stated)	0	-	0	0	0	0	-	-
O=c1[nH]c2cc3c(cc2cc1CN(Cc1nnnn1CC1CCCO1)C1CCCCC1)OCO3 (configuration not stated)	43	57	85	0	77	0	45	68	GLD1 RNA confirm=0
O=C(COC(=O)c1cnccn1)Nc1c(Cl)cc(Cl)cc1Cl	0	-	0	0	0	-	-	-
COc1cc(/C=C2\CCCc3c2nc2ccccc2c3C(=O)O)cc(Br)c1O	0	-	0	0	0	0	-	-
CCC(C)NC(=O)C1(O)c2cc(Br)ccc2NC(=O)N1c1cccc(OC)c1 (configuration not stated)	0	-	0	0	0	0	-	-
CC(Cc1ccccc1)N1C(=O)c2cccc([N+](=O)[O-])c2C1=O (configuration not stated)	180	-	169	0	146	0	0	0
CCc1nc2c(OCc3c(C)noc3C)cccn2c1N(C)C(=O)C(C)C	-	-	-	0	-	-	-	-
Nc1ccc(-c2c3ccc(=O)cc-3oc3cc(O)ccc23)c(C(=O)O)c1	0	-	78	0	86	-	77	76
CCOc1ccc(N=C/C=C/c2ccccc2)c(O)c1	72	0	87	0	84	0	0	0	GLD1 RNA confirm=0
O=C1C=C(O)c2c(O)cccc2C1=O	0	0	0	-	0	-	-	-
CCOC(=O)C1=C(C)OC(N)=C(C#N)C1c1cc2c(cc1[N+](=O)[O-])OCO2 (configuration not stated)	38	0	44	0	36	0	49	73	GLD1 RNA confirm=0
CNc1nc2cc([N+](=O)[O-])c([N+](=O)[O-])cc2nc1NC	98	0	98	0	90	0	0	0	GLD1 RNA confirm=0
Oc1cccc(O)c1O	0	-	63	-	0	-	0	42
CCN(C(=O)CSc1nnc(SC)s1)c1c(N)n(Cc2ccccc2)c(=O)[nH]c1=O	59	-	93	0	84	-	0	0
O=c1[nH]c(Nc2ccc(F)cc2)cc2ccccc12	66	0	66	0	54	0	0	0	GLD1 RNA confirm=0
CC(=O)N1CCc2[nH]c3ccc(C)cc3c2C1	0	-	0	0	0	0	-	-
Cc1cc2cc(CNC(=O)c3ccc(Br)o3)ccc2[nH]1	41	0	69	0	55	0	57	75	GLD1 RNA confirm=0
OC[C@@H]1CN(CCNc2ccccc2)C[C@H](n2cnc3c(NCc4ccncc4)ncnc32)O1	-	-	-	0	-	-	-	-
Cc1cc2cc(CNC(=O)c3ccc4c(c3)OCO4)ccc2[nH]1	33	-	53	0	37	0	0	0	GLD1 RNA confirm=0
Cc1cccc(-n2c(SCc3cc(=O)n4ccsc4n3)nc3ccccc32)c1	43	78	67	0	73	0	63	89	GLD1 RNA confirm=0
Cc1c(N)cccc1N	0	-	52	0	69	-	0	0
CC1CCCN(C(c2ccccc2)c2sc3ncnn3c2O)C1 (configuration not stated)	0	0	0	0	0	0	-	-
COc1ccc(NC(=O)Nc2cc(C)cc(C)c2)cn1	48	0	58	0	58	-36	62	79	GLD1 RNA confirm=43
N#CC(C#N)=Cc1c[nH]c(=O)c(C#N)c1Nc1ccccc1	0	-	55	0	56	0	46	56
CC(=O)Nc1ccc(C2=CC(=O)C[C@H](c3ccc4c(c3)OCO4)C2)cc1	0	-	0	0	0	-	-	-
